Over roughly 33,000 sequences, “e-score” has its median near -0.05; the highest 2% begin near 0.38. Only a selection was taken, and the highest values are over-represented in it overall.

From paper PMC10668032, “Altered binding affinity of SIX1-Q177R correlates with enhanced WNT5A and WNT pathway effector expression in Wilms tumor” come the findings set out here.

The experiment addresses T1, SIX1-Q177R homeodomain (human, UniProt Q15475 108-198, Q177R).
T1 sequence: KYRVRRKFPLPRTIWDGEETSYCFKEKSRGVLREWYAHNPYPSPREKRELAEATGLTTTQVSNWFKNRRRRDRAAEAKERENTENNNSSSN
Put plainly: universal protein binding microarray; Universal all-10-mer PBM (8x60K, AMADID 030236), 300 nM GST-tagged protein, Alexa Fluor 488 anti-GST; buffer, salt, pH and temperature not stated (as in Berger); high values mean tight binding. As to conditions: protein: ivt; tags: N-terminal GST; dsDNA, one strand shown. In outline:
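Homeodomains fused to GST were made by in vitro transcription/translation and measured by anti-GST western blot with a recombinant GST standard curve. At 300 nM final concentration, they were applied in duplicate to universal 'all 10-mer' protein binding microarrays (8×60K format).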
On to AGGTATCG, for which the binding signal is 0.33 ± 0.00862 E-score.
The value for ATACTCCG was 0.195 ± 0.0283 E-score; that for GCGTATCC was 0.176 ± 0.00656 E-score.
The figure for CAACAACA is 0.195 ± 0.00619 E-score.
Take ACACAGCC: the binding signal came to 0.164 ± 0.059 E-score.
The value for CACCAATC was 0.287 ± 0.00449 E-score; that for GACCCCTC was 0.26 ± 0.015 E-score; that for CCCCCGAG was 0.188 ± 0.0196 E-score.
The value for AGTGTTCG was 0.369 ± 0.0134 E-score.
For CAGGACAC, the binding signal is 0.423 ± 0.02 E-score.
CACCGCGG: the binding signal stood at 0.3509 ± 0.00344 E-score.
The value for TGTGTAAA was 0.235 ± 0.0184 E-score.
Consider CCCTTAGG, for which the binding signal came to 0.175 ± 0.00592 E-score.
The figure for TCGTTACA is 0.278 ± 0.00887 E-score.
The value for GTGTAAGA was 0.411 ± 0.0296 E-score.
The value for CAGGGGTC was 0.242 ± 0.0124 E-score.
As to CGCACCCG, the binding signal was determined as 0.245 ± 0.0361 E-score.
The value for CCGCGAAA was 0.167 ± 0.0237 E-score.
The value for GTGTGACA was 0.436 ± 0.0156 E-score; that for ACACGGCT was 0.3983 ± 0.00124 E-score.
The figure for ACATAGTG is 0.19 ± 0.00926 E-score; for TACACTCA it is 0.402 ± 0.0151 E-score.
As to CGCTCTAC, the binding signal is 0.157 ± 0.026 E-score.
The figure for CACGCGCA is 0.212 ± 0.0332 E-score.
The figure for ACACGAGA is 0.352 ± 0.0163 E-score.
The figure for GGATCCAA is 0.201 ± 0.0192 E-score; for GACGCCCC it is 0.182 ± 0.00373 E-score; for GGGGGTTA it is 0.293 ± 0.0288 E-score.
As to CCGACCCG, the binding signal amounted to 0.176 ± 0.00738 E-score.
The figure for CCCCGGTA is 0.284 ± 0.00694 E-score.
Regarding ACCTCGTG, the binding signal stood at 0.208 ± 0.00536 E-score.
The figure for GGCGATAC is 0.174 ± 0.0165 E-score.
Consider AGGGTTAC, for which the binding signal came to 0.162 ± 0.0418 E-score.
The value for CTCGTGTC was 0.409 ± 0.0114 E-score.
The figure for GACACAAA is 0.224 ± 0.11 E-score; for GAGGGATC it is 0.213 ± 0.0344 E-score; for ATCAACAC it is 0.3939 ± 0.00328 E-score.
The figure for ACCGCACA is 0.232 ± 0.00335 E-score; for GGGTACAC it is 0.443 ± 0.0111 E-score; for GGAGTACA it is 0.246 ± 0.013 E-score.
ACTGAGTG: the binding signal was 0.1766 ± 0.000721 E-score.
For ATCCCCCA, the binding signal was determined as 0.24 ± 0.0099 E-score.
The value for AACTACAC was 0.445 ± 0.0094 E-score; that for GGTAACAC was 0.432 ± 0.00841 E-score.
The figure for GAGTGCAC is 0.195 ± 0.00266 E-score.
As to ATTCACAC, the binding signal stood at 0.348 ± 0.0127 E-score.
The figure for CACCTCCG is 0.344 ± 0.00638 E-score.
The figure for AAGTGTAG is 0.37 ± 0.0123 E-score.
The value for GCGTACGC was 0.235 ± 0.0141 E-score; that for CACCAGTC was 0.2944 ± 0.00254 E-score; that for GCACACAC was 0.275 ± 0.0355 E-score.
On to AACAAGTG, for which the binding signal was determined as 0.172 ± 0.00772 E-score.
Turning to GTATACAC, the binding signal is 0.411 ± 0.00685 E-score.
The figure for ACCTGACA is 0.228 ± 0.0625 E-score.
The value for CTGGTACA was 0.21 ± 0.0391 E-score.
The figure for AGATAGAC is 0.154 ± 0.0062 E-score.
Consider AAGTGTCC, for which the binding signal was 0.332 ± 0.00652 E-score.
The figure for GGGTAGTA is 0.161 ± 0.0206 E-score.
The figure for ACACAGCG is 0.1958 ± 0.00148 E-score; for CCCCGACA it is 0.324 ± 0.012 E-score.
The value for ATTGACTC was 0.162 ± 0.0495 E-score; that for GAGCACCC was 0.283 ± 0.0502 E-score.
For the sequence GGACACAA, the binding signal amounted to 0.18 ± 0.117 E-score.
For AGGTGTAG, the binding signal was 0.473 ± 0.00747 E-score.
The figure for CCAACACC is 0.47 ± 0.00509 E-score; for AGGGGTGC it is 0.221 ± 0.0348 E-score.
The value for CTCCGTTC was 0.182 ± 0.0356 E-score.
The value for CACCGGTC was 0.21 ± 0.00979 E-score; that for CACCAAAC was 0.283 ± 0.0195 E-score.
Consider ACTGTACA, for which the binding signal was determined as 0.223 ± 0.00571 E-score.
The value for CGCAAACA was 0.181 ± 0.0196 E-score.
In the case of ACACGTGC, the binding signal was found to be 0.383 ± 0.0133 E-score.
Regarding AGTGCGGA, the binding signal came out at 0.161 ± 0.0458 E-score.
The figure for AGTGTAAA is 0.402 ± 0.0464 E-score.
The value for TACCGACA was 0.166 ± 0.00446 E-score.
With ACGCACCC, the binding signal worked out at 0.265 ± 0.0257 E-score.
The figure for AGAGTAAC is 0.163 ± 0.0176 E-score; for CTAGGGTA it is 0.236 ± 0.0217 E-score; for GGGGTATA it is 0.274 ± 0.0131 E-score.
The figure for CCCTCGAC is 0.176 ± 0.00448 E-score; for GGGTTAAA it is 0.214 ± 0.0192 E-score.
In the case of CACCGCCA, the binding signal was 0.291 ± 0.0119 E-score.
The figure for CCTGAACA is 0.254 ± 0.00385 E-score; for CTAAAACA it is 0.211 ± 0.0343 E-score; for CTTGCACC it is 0.166 ± 0.00933 E-score.
The figure for ACACTGCA is 0.385 ± 0.00749 E-score; for ATTACCCC it is 0.294 ± 0.00817 E-score.
The figure for AGACACCT is 0.4528 ± 0.0033 E-score; for ACCCGCCA it is 0.152 ± 0.0278 E-score.
In the case of CCACCCGG, the binding signal was found to be 0.201 ± 0.0191 E-score.
As to GGGTATGA, the binding signal was determined as 0.186 ± 0.0167 E-score.
The value for CGAAGTAC was 0.174 ± 0.00912 E-score.
The figure for AAAAGGTG is 0.195 ± 0.0717 E-score.
The value for CGGGTCTC was 0.207 ± 0.0182 E-score; that for CACTCCAG was 0.225 ± 0.00445 E-score.
On to AAAACACG, for which the binding signal came out at 0.321 ± 0.0302 E-score.
The figure for ACCCTCCG is 0.271 ± 0.0147 E-score; for GCGTGTAA it is 0.441 ± 0.0209 E-score.
The value for GGGACACA was 0.232 ± 0.0537 E-score; that for CTCCTACA was 0.243 ± 0.0252 E-score; that for CCTCAACA was 0.204 ± 0.0178 E-score.
The value for GATCCCCA was 0.267 ± 0.0387 E-score.
Turning to GCGGATAC, the binding signal amounted to 0.2681 ± 0.00246 E-score.
The figure for CACACAAC is 0.153 ± 0.0694 E-score.
The figure for GGTGTAAC is 0.482 ± 0.00603 E-score.
CTCGCCCC: the binding signal came out at 0.173 ± 0.0101 E-score.
The figure for AGCACCGG is 0.206 ± 0.0351 E-score; for GTGTAGGA it is 0.4 ± 0.00559 E-score; for TAATCACA it is 0.213 ± 0.0222 E-score.
The figure for CACCGGTA is 0.345 ± 0.00414 E-score; for CCGCAACA it is 0.17 ± 0.0293 E-score.
The figure for TGGTGCAA is 0.169 ± 0.0456 E-score; for TGTAAACA it is 0.262 ± 0.00791 E-score.
CGACGCGA: the binding signal stood at 0.151 ± 0.0242 E-score.
The value for CACCCTGC was 0.293 ± 0.0291 E-score.
The value for AAACTAGA was 0.163 ± 0.00455 E-score.
The value for GGGTCAAC was 0.223 ± 0.0249 E-score; that for ACTCACAC was 0.3 ± 0.0164 E-score; that for AGCTCGTG was 0.244 ± 0.0101 E-score.
In the case of TACACATA, the binding signal turned out to be 0.209 ± 0.0376 E-score.
CAGTGTCG: the binding signal came out at 0.444 ± 0.0154 E-score.
The figure for CCACACCG is 0.363 ± 0.0269 E-score; for CCACCCCC it is 0.209 ± 0.0542 E-score.
The figure for ACACCTAG is 0.4448 ± 0.00199 E-score.
The value for ATCTTACA was 0.262 ± 0.0268 E-score; that for CCATACCC was 0.218 ± 0.00536 E-score.
Turning to TACCCGTA, the binding signal was 0.168 ± 0.00327 E-score.
The value for ACGTAATC was 0.186 ± 0.0139 E-score; that for ATCCACAG was 0.185 ± 0.0127 E-score.
The figure for GACCCCCC is 0.248 ± 0.0557 E-score; for CTGATCCC it is 0.232 ± 0.00636 E-score; for GAAGCACC it is 0.238 ± 0.00424 E-score.
The figure for ACGCCCCT is 0.205 ± 0.0263 E-score; for CGCGCTAC it is 0.15 ± 0.0294 E-score; for ACACACAT it is 0.201 ± 0.0773 E-score.
Regarding TGTGTCAA, the binding signal came to 0.303 ± 0.0203 E-score.
For the sequence CACCCGGG, the binding signal came out at 0.327 ± 0.0154 E-score.
Turning to CCGTGTGA, the binding signal came out at 0.299 ± 0.0309 E-score.
The figure for ATATACCC is 0.2382 ± 0.000608 E-score; for GCCGACAC it is 0.422 ± 0.0235 E-score; for CACCAAAA it is 0.217 ± 0.0236 E-score.
The figure for ACCCGGGT is 0.377 ± 0.0131 E-score.
The figure for ATTGATCC is 0.187 ± 0.0355 E-score; for AACACCGG it is 0.4831 ± 0.000693 E-score; for ACACCGGC it is 0.481 ± 0.00281 E-score.
Regarding ACTCTTAT, the binding signal worked out at 0.212 ± 0.0414 E-score.
CCCGATTA: the binding signal was 0.166 ± 0.0206 E-score.
The figure for GCTACCCC is 0.23 ± 0.0172 E-score; for AACACGCT it is 0.379 ± 0.00919 E-score; for GAGTATCC it is 0.199 ± 0.0139 E-score.
The figure for GGGATCCC is 0.31 ± 0.0322 E-score; for GCGAGACA it is 0.249 ± 0.00462 E-score; for GATGACAC it is 0.4656 ± 0.00203 E-score.
The value for ACCCCTGC was 0.235 ± 0.0269 E-score; that for AACACCCA was 0.4561 ± 0.00225 E-score.
Consider ACCTGGAG, for which the binding signal stood at 0.222 ± 0.0157 E-score.
On to GACACTAA, for which the binding signal stood at 0.369 ± 0.00967 E-score.
The figure for GGCACCAC is 0.215 ± 0.0174 E-score.
The value for AAACCCCC was 0.24 ± 0.0528 E-score; that for ACCCCGAG was 0.317 ± 0.0221 E-score; that for ACACTTAA was 0.316 ± 0.0276 E-score.
Consider TCCCGACA, for which the binding signal was found to be 0.155 ± 0.0127 E-score.
The figure for AAGAGGTG is 0.368 ± 0.00802 E-score; for ATACCCGC it is 0.266 ± 0.0158 E-score.
The value for ACGGATCA was 0.172 ± 0.0172 E-score.
The figure for GGCGAACA is 0.198 ± 0.0404 E-score; for ACGTAACA it is 0.199 ± 0.0228 E-score; for GGCACCGA it is 0.175 ± 0.0275 E-score.
Turning to GGGGTGCA, the binding signal is 0.273 ± 0.0552 E-score.
The value for CCGAATAC was 0.163 ± 0.00356 E-score; that for CACACCCA was 0.382 ± 0.038 E-score.
The figure for GTGTGTTA is 0.298 ± 0.00829 E-score; for CGCACGAC it is 0.187 ± 0.0218 E-score.
